Results taken from PubChem BioAssay (Tox21).
Results filed as inconclusive are left out. The source made the active and inactive calls. Unless noted, the call rests on the fitted dose curve; in most records, active means well fitted curve in the direction sought with a large enough effect in the repeat runs; inconclusive means weak or mixed curves; inactive means no such curve, though single readings can be large; an effect the other way counts as inactive or inconclusive.

Key:
[1] = qHTS assay to identify small molecule antagonists of the peroxisome proliferator-activated receptor gamma (PPARg) signaling pathway - cell viability counter screen (AID 743194); further: nearly all actives have a fitted effect of over 55% in size
Summary of the method: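 PPARg-UAS-bla HEK293H cells were plated, rested 5 h at 37 C, then treated with compounds plus rosiglitazone (50 nM final) for 17 h at 37 C; viability was then read by CellTiter-Glo luminescence after 30 min at room temperature.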

[2] = qHTS assay for small molecule agonists of the antioxidant response element (ARE) signaling pathway (AID 743202; active means well fitted activation curve with a large enough effect in the signal ratio in the repeat runs, not every such curve was filed as active; the % refers to the signal ratio)
Summary of the method: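 Compounds delivered in DMSO to ARE-bla HepG2 cells (2,000 cells/well, pre-incubated 5 h) and left 16 h at 37 C. LiveBLAzer B/G FRET substrate then added for 2 h at RT before fluorescence reading.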

[3] = qHTS assay for small molecule activators of the heat shock response signaling pathway - cell viability counter screen (AID 743209); further: nearly all actives have a fitted effect of over 50% in size
Summary of the method: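 First, HSE-bla HeLa cells were seeded at 1500 cells/well and kept overnight at 37 C. Next, compounds were pinned in and incubated 5 h. After the FRET substrate step, CellTiter-Glo was added and luminescence read 30 min later.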

[4] = qHTS assay to identify small molecule agonists of the peroxisome proliferator-activated receptor delta (PPARd) signaling pathway - cell viability counter screen (AID 743211); further: nearly all actives have a fitted effect of over 55% in size; further: potency means the concentration at half of the fitted maximal effect
Summary of the method: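 qHTS cell viability: PPARd-bla HEK293H; 17 h cpd, 37C; CellTiter-Glo, luminescence at 30 min RT.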

[5] = qHTS assay to identify small molecule antagonists of the peroxisome proliferator-activated receptor delta (PPARd) signaling pathway - cell viability counter screen (AID 743213); further: nearly all actives have a fitted effect of over 50% in size
Summary of the method: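 Agonist-stimulated (L165041, 300 nM final) HEK293H PPARd UAS-bla cells are exposed to compounds for 17 h at 37 C, and ATP-based luminescence (CellTiter-Glo) from the same wells reports cytotoxicity.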

[6] = qHTS assay to identify small molecule agonists of the farnesoid-X-receptor (FXR) signaling pathway - cell viability counter screen (AID 743218); further: nearly all actives have a fitted effect of over 45% in size
Summary of the method: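 Cytotoxicity counter-screen run in parallel, same wells: FXR-UAS-bla HEK 293T cells dosed 16 h at 37 C, viability read by CellTiter-Glo luminescence after 30 min at room temperature.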

[7] = qHTS assay to identify small molecule antagonists of the farnesoid-X-receptor (FXR) signaling pathway - cell viability counter screen (AID 743221; active means well fitted cell-killing curve with a large enough effect in the repeat runs, not every such curve was filed as active; further: nearly all actives have a fitted effect of over 50% in size)
Summary of the method: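 After a 5 h settling period, FXR-bla HEK 293T cells receive compound and chenodeoxycholic acid (50 uM final) and incubate 16 h at 37 C; CellTiter-Glo luminescence, read after 30 min at room temperature, reports cell viability.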

[8] = molecular target: Vitamin D3 receptor (Homo sapiens) (UniProt P11473); assay: qHTS assay to identify small molecule agonists of the vitamin D receptor (VDR) signaling pathway (AID 743222; calls by dose curve)
Chain of Vitamin D3 receptor (Homo sapiens) (P11473 whole entry, looked up): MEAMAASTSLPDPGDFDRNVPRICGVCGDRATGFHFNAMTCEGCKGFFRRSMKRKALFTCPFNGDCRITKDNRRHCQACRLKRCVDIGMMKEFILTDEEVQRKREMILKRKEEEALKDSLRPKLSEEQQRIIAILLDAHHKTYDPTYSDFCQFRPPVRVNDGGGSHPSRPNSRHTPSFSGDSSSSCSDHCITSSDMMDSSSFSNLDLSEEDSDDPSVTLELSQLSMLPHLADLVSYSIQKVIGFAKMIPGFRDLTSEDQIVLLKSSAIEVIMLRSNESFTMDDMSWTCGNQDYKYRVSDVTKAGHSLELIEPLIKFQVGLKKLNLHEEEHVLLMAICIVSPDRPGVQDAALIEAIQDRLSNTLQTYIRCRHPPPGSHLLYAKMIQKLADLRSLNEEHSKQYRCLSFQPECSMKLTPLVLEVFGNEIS
Summary of the method: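 Quantitative HTS agonist-mode screen: compounds in DMSO were pin-transferred onto VDR-bla cells and incubated 16 h at 37C, 5% CO2. Reporter activity was detected with LiveBLAzer B/G FRET substrate after 2 h at room temperature.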

[9] = qHTS assay to identify small molecule that activate the aryl hydrocarbon receptor (AhR) signaling pathway - cell viability counter screen (AID 743086);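 further: HepG2 liver cells carrying the AhR DRE luciferase reporter; series mostly up to about 70 µM; nearly all actives have a fitted effect of over 45% in size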
Summary of the method: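 HepG2-AhR-luc (HG2L7.5c1) cells, 4000/well, were preincubated 5 h at 37C, exposed to compound in qHTS format for 24 hr at 37C, then given CellTiter-Fluor for 30 min; viability was read as fluorescence in the reporter wells.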

[10] = qHTS assay for small molecule agonists of the antioxidant response element (ARE) signaling pathway - cell viability counter screen (AID 743203; calls by dose curve; further: nearly all actives have a fitted effect of over 55% in size)
Summary of the method: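 Seeded at 2,000 cells/well, ARE-bla HepG2 cells were incubated 5 hrs before compound addition. After 16 hrs of treatment at 37C with 5% CO2, CellTiter-Glo reagent was added and luminescence read 30 min later.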

[11] = qHTS assay for small molecule activators of the heat shock response signaling pathway (AID 743210; active means well fitted activation curve with a large enough effect in the signal ratio in the repeat runs, with a control signal flat, not every such curve was filed as active; the % refers to the signal ratio;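 further: HeLa cells with beta-lactamase reporter driven by heat shock elements; series mostly up to about 63 µM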)
Summary of the method: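 Reporter gene assay: HeLa cells stably bearing an HSE-bla construct, compound treatment 5 h at 37 C, LiveBLAzer substrate 2.5 h at RT, fluorescence intensity.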

[12] = molecular target: Bile acid receptor (Homo sapiens) (UniProt Q96RI1); assay: qHTS assay to identify small molecule antagonists of the farnesoid-X-receptor (FXR) signaling pathway (AID 743217; active means well fitted inhibition curve with a large enough effect in the signal ratio in the repeat runs, not every such curve was filed as active; the % refers to the signal ratio)
Chain of Bile acid receptor (Homo sapiens) (Q96RI1 whole entry, looked up): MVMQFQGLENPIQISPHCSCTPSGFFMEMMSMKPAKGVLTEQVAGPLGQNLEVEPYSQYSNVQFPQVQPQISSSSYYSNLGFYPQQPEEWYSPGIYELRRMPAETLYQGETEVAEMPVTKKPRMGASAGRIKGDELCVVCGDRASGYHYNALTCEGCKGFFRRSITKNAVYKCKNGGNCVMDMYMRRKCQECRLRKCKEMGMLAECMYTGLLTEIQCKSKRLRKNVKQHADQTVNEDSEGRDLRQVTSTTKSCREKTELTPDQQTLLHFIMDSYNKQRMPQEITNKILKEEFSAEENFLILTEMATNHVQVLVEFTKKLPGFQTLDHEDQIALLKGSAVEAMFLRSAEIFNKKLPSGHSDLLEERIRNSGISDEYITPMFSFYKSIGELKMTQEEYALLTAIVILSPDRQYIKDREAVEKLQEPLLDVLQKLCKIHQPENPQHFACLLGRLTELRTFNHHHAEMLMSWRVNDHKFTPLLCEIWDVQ
Summary of the method: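 Antagonist mode against 50 uM (final) chenodeoxycholic acid stimulation in FXR-bla HEK 293T cells, 16 h at 37 °C. Inhibition detected as reduced beta-lactamase activity via LiveBLAzer B/G FRET fluorescence after 2 h at room temperature.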

[13] = molecular target: Bile acid receptor (Homo sapiens) (UniProt Q96RI1); assay: qHTS assay to identify small molecule agonists of the farnesoid-X-receptor (FXR) signaling pathway (AID 743220; active means well fitted activation curve with a large enough effect in the signal ratio in the repeat runs, not every such curve was filed as active; the % refers to the signal ratio)
Summary of the method: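 Beta-lactamase reporter under UAS control in GeneBLAzer FXR HEK 293T cells (5000/well) measured with LiveBLAzer FRET substrate after 2 h at room temperature. Compound exposure lasted 16 h at 37C.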

[14] = molecular target: Peroxisome proliferator-activated receptor delta (Homo sapiens) (UniProt Q03181); assay: qHTS assay to identify small molecule antagonists of the peroxisome proliferator-activated receptor delta (PPARd) signaling pathway (AID 743215; active means well fitted inhibition curve with a large enough effect in the signal ratio in the repeat runs, not every such curve was filed as active; the % refers to the signal ratio; further: series mostly up to about 62 µM)
Chain of Peroxisome proliferator-activated receptor delta (Homo sapiens) (Q03181 whole entry, looked up): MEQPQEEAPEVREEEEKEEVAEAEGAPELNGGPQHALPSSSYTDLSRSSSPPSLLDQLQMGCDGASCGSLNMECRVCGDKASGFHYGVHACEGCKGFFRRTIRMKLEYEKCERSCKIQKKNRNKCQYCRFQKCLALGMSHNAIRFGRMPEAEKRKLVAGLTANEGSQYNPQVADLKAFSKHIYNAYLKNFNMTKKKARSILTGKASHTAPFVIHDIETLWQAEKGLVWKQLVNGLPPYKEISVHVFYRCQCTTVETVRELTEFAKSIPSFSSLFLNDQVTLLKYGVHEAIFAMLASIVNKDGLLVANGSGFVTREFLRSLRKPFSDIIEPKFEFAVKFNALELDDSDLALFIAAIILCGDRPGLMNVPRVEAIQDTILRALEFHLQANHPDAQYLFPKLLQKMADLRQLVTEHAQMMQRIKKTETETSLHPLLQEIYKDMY
Summary of the method: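 Inhibition of L165041-driven (300 nM final) PPARd signaling is scored in HEK293H UAS-bla cells. Exposure lasts 17 h at 37 C; beta-lactamase activity is then read by FRET substrate fluorescence after 2 h at room temperature.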

[15] = molecular target: Peroxisome proliferator-activated receptor gamma (Homo sapiens) (UniProt P37231); assay: qHTS assay to identify small molecule antagonists of the peroxisome proliferator-activated receptor gamma (PPARg) signaling pathway (AID 743191; calls by dose curve; further: series mostly up to about 63 µM; nearly all actives have a fitted effect of over 30% in size)
Chain of Peroxisome proliferator-activated receptor gamma (Homo sapiens) (P37231 whole entry, looked up): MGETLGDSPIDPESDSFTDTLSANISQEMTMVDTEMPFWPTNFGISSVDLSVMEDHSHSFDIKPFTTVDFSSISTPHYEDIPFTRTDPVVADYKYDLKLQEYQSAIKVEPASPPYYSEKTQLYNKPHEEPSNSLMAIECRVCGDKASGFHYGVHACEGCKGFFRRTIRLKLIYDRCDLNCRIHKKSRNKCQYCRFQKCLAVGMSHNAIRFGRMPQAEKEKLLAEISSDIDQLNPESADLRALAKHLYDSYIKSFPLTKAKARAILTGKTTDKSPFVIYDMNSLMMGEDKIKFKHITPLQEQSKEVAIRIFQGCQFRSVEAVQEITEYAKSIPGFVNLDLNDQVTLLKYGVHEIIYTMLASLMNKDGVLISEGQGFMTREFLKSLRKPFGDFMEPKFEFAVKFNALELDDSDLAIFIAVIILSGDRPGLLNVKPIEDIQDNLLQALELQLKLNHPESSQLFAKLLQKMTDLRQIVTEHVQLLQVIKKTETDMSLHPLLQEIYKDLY
Summary of the method: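 GeneBLAzer PPARg UAS-bla HEK293H cells carrying a UAS-driven beta-lactamase reporter were plated at 3000 cells/well, preincubated 5 h at 37C, then given compound for 17 h at 37C; LiveBLAzer B/G FRET substrate was read after 1 h at room temperature.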

[16] = molecular target: Peroxisome proliferator-activated receptor delta (Homo sapiens) (UniProt Q03181); assay: qHTS assay to identify small molecule agonists of the peroxisome proliferator-activated receptor delta (PPARd) signaling pathway (AID 743212; calls by dose curve)
Summary of the method: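 A PPARd-bla HEK293H line with beta-lactamase under an Upstream Activator Sequence is treated with compounds at 37 C. Substrate loading for 2 h at room temperature precedes the fluorescence measurement.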

[17] = molecular target: Vitamin D3 receptor (Homo sapiens) (UniProt P11473); assay: qHTS assay to identify small molecule antagonists of the vitamin D receptor (VDR) signaling pathway (AID 743223; active means well fitted inhibition curve with a large enough effect in the signal ratio in the repeat runs, not every such curve was filed as active; the % refers to the signal ratio)
Summary of the method: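 Reporter line VDR-bla; stimulus 1alpha,25-(OH)2 vitamin D3, 3 nM final; compound co-addition, 16 h 37C/5% CO2; LiveBLAzer B/G substrate 2 h RT; fluorescence intensity.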

Measured: Potency

CN(C)CCN(Cc1ccsc1)c1ccccn1
inactive: [1] | [2] | [3] | [4] | [5] | [6] | [7] | [8]

Nc1ccccc1S(=O)(=O)c1ccccc1
not listed: [2] | [8] | [14] | [15] | [16] | [17]
inactive: all other assays above

Cc1ccc(C(=O)Oc2ccc(C(O)CNC(C)(C)C)cc2OC(=O)c2ccc(C)cc2)cc1 (centres undefined)
active: [4] 29.8 µM
inactive: [1] | [11] | [13] | [7]

CCC(C)O (centres undefined)
not listed: [6] | [8] | [14] | [15] | [16] | [17]
inactive: all other assays above

CN1Cc2cc(C(=O)N3CCC(C4CCNCC4)CC3)ccc2NC(CC(=O)O)C1=O (centres undefined)
inactive: [1] | [2] | [3] | [11] | [4] | [5] | [14] | [6] | [7]

C[C@@H]1C[C@H]2[C@@H]3CCC4=CC(=O)C=C[C@]4(C)[C@@]3(F)[C@@H](O)C[C@]2(C)[C@@]1(O)C(=O)COC(=O)c1ccncc1
not listed: [4] | [5] | [6] | [9] | [12] | [13] | [14]
inactive: all other assays above
